Data on eight compounds can be found in PubChem BioAssay (NCI).

Compounds without any hit were thinned out: in the full panel of roughly 83,000, 20% have a hit.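 Single-concentration screen, 48 h exposure, 96-well plates. Endpoint: percent growth. Below 10 = active.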 A number with no mark means an inactive call. Active and inactive are the calls of the source.

Test systems include SR leukemia; RPMI-8226 leukemia; OVCAR-8 ovarian; OVCAR-5 ovarian; OVCAR-4 ovarian; SK-OV-3 ovarian; IGROV1 ovarian; HS 578T breast; NCI/ADR-RES ovarian; T-47D breast; BT-549 breast; MDA-MB-435 melanoma; SW-620 colon; MCF7 breast; HCT-116 colon; HCC-2998 colon; KM12 colon.
Experiment in all cases: NCI-60 one-dose screen, 48 h (100 = growth as untreated, 0 = no growth, -100 = all killed)
Conditions in all cases: 10 µM unless noted

With `CNC(=O)Nc1ccc(Nc2cc(-c3ccc(-n4cccn4)cc3)[nH]n2)c(C)c1`, the growth in the experiment on SR leukemia is 89%; with RPMI-8226 leukemia it was 93.3%; in the experiment on OVCAR-8 ovarian it was 102%; in the experiment with OVCAR-5 ovarian, 111%; in the experiment on OVCAR-4 ovarian, 102%; in the experiment with SK-OV-3 ovarian, 107%. Moreover, the growth in the experiment with IGROV1 ovarian is 108%; in the experiment on HS 578T breast it was 116%; with NCI/ADR-RES ovarian it was 99.8%; in the experiment with T-47D breast it was 104%; in the experiment with BT-549 breast, 111%; in the experiment with MDA-MB-435 melanoma, 105%. For the same compound, the growth in the experiment with SW-620 colon is 126%; with MCF7 breast it was 81.2%; in the experiment on HCT-116 colon, 107%; with HCC-2998 colon, 123%; in the experiment on KM12 colon it was 101%.

As for `CCNC(=O)Oc1ccc(/C(=C(/C)c2ccc(Cl)cc2)c2ccc(OCCN3CCCCCC3)cc2)cc1`, the growth in the experiment with SR leukemia is -5.81% (active); with RPMI-8226 leukemia it was -14.9% (active); in the experiment on OVCAR-8 ovarian it was 51.5%; with OVCAR-5 ovarian, 53.5%; with OVCAR-4 ovarian, 43.4%; in the experiment with SK-OV-3 ovarian, 63.2%. Besides, the growth is 49.5% in the experiment on IGROV1 ovarian; -3.08% (active) in the experiment with HS 578T breast; 38.1% in the experiment with NCI/ADR-RES ovarian; 10.8% with T-47D breast; 77.5% with BT-549 breast; 22.5% in the experiment with MDA-MB-435 melanoma. Moreover, the growth with SW-620 colon is -74.5% (active); in the experiment with MCF7 breast, -37.8% (active); with HCT-116 colon, -80% (active); in the experiment with HCC-2998 colon it was 26.1%; with KM12 colon, 12.7%.

Turning to `CCN(CC)c1ccc(/C=N/NC(=O)c2ccc(S(N)(=O)=O)cc2)cc1`, the growth was 14.1% with SR leukemia; 34.3% in the experiment with RPMI-8226 leukemia; 14.6% in the experiment with OVCAR-8 ovarian; 46.7% with OVCAR-5 ovarian; 30.4% in the experiment with OVCAR-4 ovarian; 35.5% in the experiment with SK-OV-3 ovarian. The growth with IGROV1 ovarian was 19.9%; with HS 578T breast, 64.1%; with NCI/ADR-RES ovarian, 53.8%; in the experiment with T-47D breast, 26%; in the experiment on BT-549 breast, 26.3%; with MDA-MB-435 melanoma, 33%. Also, the growth in the experiment on SW-620 colon was 40.4%; with MCF7 breast, 7.83% (active); in the experiment on HCT-116 colon, 21.5%; in the experiment with HCC-2998 colon it was 43%; in the experiment with KM12 colon, 21%.

As for `FC(F)(F)c1cc(Br)cc(-c2cc(-c3ccc4c(c3)OCCO4)[nH]n2)c1`, the growth is 20.8% with SR leukemia; 22.5% with RPMI-8226 leukemia; 19.7% with OVCAR-8 ovarian; 48.8% in the experiment on OVCAR-5 ovarian; 75.6% with OVCAR-4 ovarian; 52.5% in the experiment on SK-OV-3 ovarian. Moreover, the growth in the experiment with IGROV1 ovarian is 20.8%; in the experiment on HS 578T breast, 41.4%; in the experiment on NCI/ADR-RES ovarian, 9.71% (active); in the experiment with T-47D breast, 66.4%; with BT-549 breast it was -3.55% (active); in the experiment with MDA-MB-435 melanoma it was -12.3% (active). Besides, the growth was 25.3% with SW-620 colon; 11.4% with MCF7 breast; 5.67% (active) with HCT-116 colon; 29.1% in the experiment with HCC-2998 colon; 12.3% in the experiment with KM12 colon.

For the compound `N#Cc1cccc(-c2cc(-c3ccc4c(c3)OCCO4)[nH]n2)c1`, the growth in the experiment on SR leukemia is 12.4%; in the experiment with RPMI-8226 leukemia, 18.3%; in the experiment with OVCAR-8 ovarian it was 35.3%; in the experiment with OVCAR-5 ovarian it was 71.8%; in the experiment with OVCAR-4 ovarian, 79.2%; in the experiment with SK-OV-3 ovarian, 54.3%. For the same compound, the growth in the experiment with IGROV1 ovarian is 36.5%; in the experiment on HS 578T breast it was 40.1%; with NCI/ADR-RES ovarian it was 20%; in the experiment on T-47D breast it was 36.4%; with BT-549 breast, 49.3%; with MDA-MB-435 melanoma it was -24.6% (active). Besides, the growth was 27.5% in the experiment on SW-620 colon; 12.2% in the experiment with MCF7 breast; 23.1% with HCT-116 colon; 47.3% in the experiment with HCC-2998 colon; 36.4% with KM12 colon.

With `O=C(CCl)Nc1ccc(NC(=O)c2cc(Cl)ccc2O)c(Cl)c1`, the growth in the experiment on SR leukemia is 21.3%; with RPMI-8226 leukemia, 49.8%; in the experiment on OVCAR-8 ovarian it was 48.6%; in the experiment on OVCAR-5 ovarian, 121%; with OVCAR-4 ovarian it was 83%; with SK-OV-3 ovarian, 90.9%. The growth with IGROV1 ovarian was -45.3% (active); with HS 578T breast, 86.9%; in the experiment on NCI/ADR-RES ovarian it was 56.7%; in the experiment with T-47D breast, 81.3%; in the experiment on BT-549 breast, 65.8%; in the experiment on MDA-MB-435 melanoma, 66%. For the same compound, the growth was 35.2% with SW-620 colon; 29.1% with MCF7 breast; 39% in the experiment on HCT-116 colon; 105% with HCC-2998 colon; 75.8% with KM12 colon.

`C#C[C@]1(O)CC[C@H]2[C@@H]3CC=C4c5sc(N6CCN(C)CC6)nc5CC[C@]4(C)[C@H]3CC[C@@]21C`: the growth in the experiment with SR leukemia is 4.08% (active); in the experiment on RPMI-8226 leukemia, -13.3% (active); in the experiment on OVCAR-8 ovarian it was 74.2%; in the experiment on OVCAR-5 ovarian, 69.5%; with OVCAR-4 ovarian, 75.6%; with SK-OV-3 ovarian it was 54%. Besides, the growth in the experiment on IGROV1 ovarian was 63.2%; in the experiment on HS 578T breast it was 59.8%; in the experiment with NCI/ADR-RES ovarian, 36.8%; with T-47D breast it was 85.7%; in the experiment on BT-549 breast it was 16.9%; with MDA-MB-435 melanoma it was 1.24% (active). The growth in the experiment with SW-620 colon was 19.6%; in the experiment with MCF7 breast, 24.2%; with HCT-116 colon, -41% (active); with HCC-2998 colon, 81.2%; in the experiment with KM12 colon, 21.1%.

With `C#CCOc1ccc(-c2csc(NC(=O)C=C)n2)cc1NS(=O)(=O)c1cccc2c(N(C)C)cccc12`, the growth is 8.34% (active) with SR leukemia; -9.93% (active) in the experiment on RPMI-8226 leukemia; 23.2% with OVCAR-8 ovarian; 81.1% in the experiment on OVCAR-5 ovarian; 63.2% with OVCAR-4 ovarian; 118% in the experiment with SK-OV-3 ovarian. In addition, the growth with IGROV1 ovarian is 32.3%; with HS 578T breast it was 79.2%; in the experiment with NCI/ADR-RES ovarian, 27.5%; with T-47D breast, 60.7%; with BT-549 breast, 58.6%; with MDA-MB-435 melanoma, 14.7%. Moreover, the growth in the experiment with SW-620 colon was 10.3%; in the experiment on MCF7 breast, 4.46% (active); with HCT-116 colon it was -72.2% (active); in the experiment with HCC-2998 colon, 78.4%; with KM12 colon it was 63.1%.
